PubChem BioAssay AID504832 (National Center for Advancing Translational Sciences (NCATS), 2011)
Screen size: about 310,000 compounds; about 18,000 (5.8%) were called active. Roughly 22% stayed inconclusive and do not appear here. The sample holds actives, similar compounds and a random draw of the others, so the mix is not that of the screen. Calls follow the shape of the dose curve; as a rule, active = well fitted inhibition curve with a large enough effect; inconclusive = small, poorly fitted or top-dose-only effect, or another doubt; inactive = no such curve, though single readings can be large or run the other way.
% is scaled to controls: 0 for no effect and ±100 for the full control effect; potency is read from the fitted curve at half-maximal effect.

Experiment: Primary qHTS for delayed death inhibitors of the malarial parasite plastid, 48 hour incubation
Conditions: P. falciparum luciferase growth in erythrocytes; series mostly up to 28.7 µM; activity change, negative = inhibition: at the top concentration
From the text: The goal of this screen is to discover new antimalarial compounds that act by inhibiting the development of the apicoplast in the malarial parasite Plasmodium falciparum. The biochemical processes that make this organelle essential for erythrocytic stage parasites are not well understood. However, antibiotics such as azithromycin and tetracycline, which target the apicoplast translational machinery, have a potent antimalarial effect.
We have developed a cell-based assay that measures parasite growth based on the expression of an integrated copy of a firefly luciferase reporter. To detect small molecules that cause this "delayed death" phenotype, erythrocytes infected with the luciferase-expressing parasites were incubated with compounds for either one or two generations, corresponding to 48 and 96 hours, respectively. Compounds that inhibit parasite growth in the second generation, but not the first, should be enriched in antimalarials that target the apicoplast. Growth inhibition is detected by a decrease in luciferase activity.
Assay Provider: David Fidock and Eric Ekland, Columbia University
Keywords: NIH Roadmap, MLPCN, MLI, MLSMR, qHTS, NCGC, qHTS, malaria, luciferase, viability
Four microliters of culture medium (RPMI 1640 with 0.5% w/v Albumax (GIBCO), 24 mM sodium bicarbonate and 10 ug/mL gentamycin) were dispensed by a Multi-drop Combi into white solid 1536-well plates (Grenier) and 23 nL compound was added by a pin tool. Four microliters of infected erythrocytes (2% hematocrit, 0.1% parasitemia final concentration) in culture medium were dispensed and the plates incubated for 48 hours at 37 C in 5% CO2. Two microliters of luciferase detection reagent was added and luminescence was detected by a ViewLux (PerkinElmer) reader.
For CCCCNC(=O)c1onc(CSc2cccc(OC)c2)c1C(=O)O, the “activity change, negative = inhibition” value was 18.7% (inactive). For CCC1C(=O)NCCN1C(=O)c1ccc2nc(Cc3ccc(OC)cc3)oc2c1 (configuration not stated), the “activity change, negative = inhibition” value was -17.4% (inactive). For CCOC(CNC(=O)C1CCN(S(=O)(=O)c2ccc3nc4c(c(C(=O)O)c3c2)CC(C)CC4)CC1)OCC (configuration not stated), the “activity change, negative = inhibition” value was 8.14% (inactive). With COc1ccc(OC(C)C(=O)NCCc2nc3ccccc3[nH]2)cc1 (configuration not stated) the “activity change, negative = inhibition” value was -4.17% (inactive). For C/C(N)=C(/C#N)C(=O)COC(=O)C1=NN(c2ccccc2)C(=O)CC1, the “activity change, negative = inhibition” value was 27.2% (inactive). In the case of CCn1c(SCC(=O)NC2CC2)nnc1-c1ccncc1, the “activity change, negative = inhibition” value is reported as -1.37% (inactive). For CN(C)S(=O)(=O)c1ccc(N2CCCC2)c(C(=O)Nc2ccc(Br)cc2F)c1, the Potency was 5.22 µM (active). With CC(=O)c1cc(CN2CCC(n3nccc3NC(=O)c3ccccc3Cl)CC2)cs1 the “activity change, negative = inhibition” value was -13.4% (inactive). For CC[C@]1([C@H]2O[C@@H]([C@@H]3O[C@](O)(CO)[C@@H](C)C[C@H]3C)C[C@H]2C)CC[C@@H]([C@]2(C)CC[C@@]3(C[C@@H](O)[C@@H](C)[C@@H]([C@H](C)[C@H](OC)[C@H](C)C(=O)O)O3)O2)O1, the Potency was 0.0169 µM (active). For Nc1cccc(-c2cc(-c3ccccc3)nc(-c3cccc(N)c3)n2)c1, the Potency was 10.4 µM (active). With CC(=O)Nc1nc(C)c(-c2csc(Nc3ccc(S(N)(=O)=O)cc3)n2)s1 the “activity change, negative = inhibition” value was 5.4% (inactive). In the case of COC(=O)c1ccc(COC(=O)c2cnc(Cl)c(Cl)c2)cc1, the “activity change, negative = inhibition” value is reported as 30.7% (inactive). For Cc1nc(N2CCN(c3ccccn3)CC2)c2c(C)c(C(=O)Nc3ccc(F)cc3)sc2n1, the Potency was 13.1 µM (active). For CCOc1cccc2cc(C(=O)OCC(=O)Nc3c(C)cccc3CC)c(=O)oc12, the “activity change, negative = inhibition” value was 8.47% (inactive). For O=C(c1ccc(Cl)s1)N(Cc1nnc(-c2ccccc2Cl)o1)C1CC1, the “activity change, negative = inhibition” value was 7.39% (inactive). In the case of COc1ccccc1C(=O)Nc1ccnn1C1CCN(C(=O)C(C)(C)C)CC1, the “activity change, negative = inhibition” value is reported as -1.89% (inactive). In the case of Cc1ccc2nnn(Cc3cccc(C(C)(C)C)c3O)c2c1, the Potency is reported as 11.7 µM (active). In the case of COc1ccc(-c2cc(=O)oc3cc(OCC(=O)N[C@@H](Cc4c[nH]c5ccccc45)C(=O)O)ccc23)cc1, the “activity change, negative = inhibition” value is reported as 2.65% (inactive). For O=C(NCCN1C(=O)S/C(=C\c2cccnc2)C1=O)c1cccc(OC(F)F)c1, the “activity change, negative = inhibition” value was -29.2% (inactive). With CCCCc1ccc(NC(=O)NCc2cccnc2)cc1 the “activity change, negative = inhibition” value was 5.5% (inactive). With O=C(N/C(=C\c1ccc([N+](=O)[O-])cc1)C(=O)N1CCOCC1)c1cccc(Br)c1 the “activity change, negative = inhibition” value was -5.24% (inactive). With COc1cc(OC)c(C(=O)NC2CCCCCC2)cc1OC the “activity change, negative = inhibition” value was 0.054% (inactive). With Cc1ccc(C)c(S(=O)(=O)N2CCN(CC(=O)Nc3ccc([N+](=O)[O-])cc3)CC2)c1 the “activity change, negative = inhibition” value was -29% (inactive). In the case of Cc1cc(NS(=O)(=O)c2ccc(NC(=O)C(C)Oc3cccc(C)c3C)cc2)nc(C)n1 (configuration not stated), the “activity change, negative = inhibition” value is reported as 10.4% (inactive). In the case of O=C(NCCS(=O)(=O)N1CCN(c2ccc(F)cc2)CC1)c1ccc2c(c1)OCO2, the “activity change, negative = inhibition” value is reported as -0.0064% (inactive). With O=c1cc(CN2CCN(S(=O)(=O)/C=C/c3ccccc3)CC2)c2ccc(O)cc2o1 the Potency was 13.1 µM (active). With N#CCSc1nn(-c2ccc(F)cc2)c(=S)s1 the Potency was 5.86 µM (active). For Cc1ccc(NC(=O)CSc2cccc3cccnc23)c(C)c1, the “activity change, negative = inhibition” value was -28% (inactive). For CC1CCN(C(=O)c2ccccc2NC(=O)Cc2ccccc2)CC1, the “activity change, negative = inhibition” value was 18% (inactive). With CC(c1ccccc1)(c1ccccc1)c1ccncc1 the Potency was 16.5 µM (active). With Nc1nnc(SCC(=O)NCC(=O)Nc2ccc(F)c(F)c2F)s1 the “activity change, negative = inhibition” value was 5.81% (inactive). In the case of COc1cccc(-c2noc(C3CCCN(C(=O)c4ccc(F)cc4)C3)n2)c1 (configuration not stated), the “activity change, negative = inhibition” value is reported as 30.9% (inactive). With CCOc1ccc(NC(=O)C2CCCN(C(=O)Nc3ccccc3)C2)cc1 (configuration not stated) the “activity change, negative = inhibition” value was -21.5% (inactive). For CC(/C=C/c1ccccc1)=N\NC(=O)C1CC1(C)c1ccccc1 (configuration not stated), the Potency was 11.7 µM (active). In the case of CN(CC(=O)Nc1cccc(F)c1)C(=O)C1CSC2(C)CCC(=O)N12 (configuration not stated), the “activity change, negative = inhibition” value is reported as -0.11% (inactive). In the case of Cc1cccc(NC(=O)Nc2nnc(-c3ccccc3)o2)c1, the “activity change, negative = inhibition” value is reported as 10.4% (inactive). With Cc1ccc(CS(=O)(=O)CCC(=O)NCc2ccc(F)cc2)cc1 the “activity change, negative = inhibition” value was 21.5% (inactive). With O=C(Nc1cccc(S(=O)(=O)NC2=NCCC2)c1)C1CCCCC1 the “activity change, negative = inhibition” value was -2.52% (inactive). With C#CC(CCN1CCCCC1)(OC)c1ccccc1 (configuration not stated) the “activity change, negative = inhibition” value was 131% (inactive). For CSc1ccc(-c2c(C#N)c(N)nc3c2c(C)nn3-c2ccccc2)cc1, the Potency was 1.47 µM (active). In the case of COCCNC(=O)c1ccc(N2CCC3(CC2)OCCO3)c([N+](=O)[O-])c1, the “activity change, negative = inhibition” value is reported as 14.9% (inactive). For O=C(CNC(=O)c1ccc(Br)o1)Nc1ccccc1, the “activity change, negative = inhibition” value was 5.96% (inactive). For O=C1CCC(C(=O)N2CCCCO2)CN1Cc1cccc(C(F)(F)F)c1 (configuration not stated), the “activity change, negative = inhibition” value was 18.2% (inactive). In the case of COc1ccccc1NC(=O)C(C)OC(=O)c1ccc(-n2cnnn2)cc1 (configuration not stated), the “activity change, negative = inhibition” value is reported as -2.09% (inactive). With NC(=O)c1cc(S(=O)(=O)N2CCCC2)ccc1OCc1ccc(F)cc1 the “activity change, negative = inhibition” value was -18.6% (inactive). In the case of COc1cccc(C(=O)Nc2nnc(S(=O)(=O)N(C)c3ccccc3)s2)c1, the “activity change, negative = inhibition” value is reported as 3.99% (inactive). For COc1ccccc1C(C)NC(=O)Cc1ccsc1 (configuration not stated), the “activity change, negative = inhibition” value was -12.4% (inactive). With CC(=O)N1CCc2c(sc(NC(=O)CCS(=O)(=O)c3ccc(C)cc3)c2C(N)=O)C1 the “activity change, negative = inhibition” value was -24.3% (inactive). With O=C1c2ccccc2C2=Nc3ccccc3SC(c3ccccc3F)C12 (configuration not stated) the Potency was 0.329 µM (active). For COc1ccccc1CC(=O)Nc1ccc(S(=O)(=O)N2CCCC2)cc1, the “activity change, negative = inhibition” value was -21.9% (inactive). With O=C(NCCSc1ncc(-c2ccccc2)[nH]1)c1ccco1 the “activity change, negative = inhibition” value was 2.49% (inactive). With CC(=O)Nc1c2c(nn1-c1cccc(C)c1)CSC2 the “activity change, negative = inhibition” value was 0% (inactive).
